{"source": "ChEMBL document CHEMBL3988442", "about": "“University of Dundee, Small-Polar-MMV Screening Library” (2021)", "note": "In all, about 48,000 compounds went through this assay and about 13,000 (27%) showed an effect of 50% or more. This is one part of the list."}
{"test_system": "Wolbachia pipientis", "experiment": "Anti-Wolbachia Cell-Based Screen", "type": "functional", "parameters": "scale not given: in the data most compounds retested in dose-response had high values", "details": "5 µM", "units": {"Percent Effect": "%"}}
{"smiles": "COC(=O)c1cccc2nc([C@H]3CCN(Cc4ccccc4)C3)oc12", "Percent Effect": -1.952}
{"smiles": "O=C(O)C(c1cccc2c1OCC2)N1CCC(N2CCSCC2)CC1", "note": "(stereo not drawn)", "Percent Effect": 4.197}
{"smiles": "Cc1cc(CN(C)C(=O)C(c2cccnc2)N2CCOCC2)n[nH]1", "note": "(stereo not drawn)", "Percent Effect": -3.091}
{"smiles": "COCCC1(C(=O)NCCc2nncn2C2CC2)CCC1", "Percent Effect": -3.297}
{"smiles": "COc1ccc(C(O)CNC(=O)Cn2ccc(=O)n(C)c2=O)cc1", "note": "(stereo not drawn)", "Percent Effect": 1.675}
{"smiles": "CC(c1ccon1)N(C)C(=O)C1CCN(C(=O)C2CC2)CC1", "note": "(stereo not drawn)", "Percent Effect": 3.184}
{"smiles": "COc1cccc(-c2noc3c2CN(c2ncnc4c2CCC4)CC3)c1", "Percent Effect": -1.898}
{"smiles": "Cc1nonc1NC(=O)CCn1cc(Br)ccc1=O", "Percent Effect": -2.489}
{"smiles": "COc1ncccc1CNCc1c(C(C)C)nn(C)c1Cl", "Percent Effect": -10.74}
{"smiles": "CS(=O)(=O)NC[C@@H]1OC[C@H]2CN(C(=O)c3ccccc3)CC[C@H]21", "Percent Effect": -5.092}
{"smiles": "CNC(=O)C1(c2cnccn2)CCCN1C(=O)c1ccccc1F", "note": "(stereo not drawn)", "Percent Effect": 99.27}
{"smiles": "CCc1nc(C2CCCN(C(=O)c3ccc4c(c3)nnn4C)C2)no1", "note": "(stereo not drawn)", "Percent Effect": 5.742}
{"smiles": "Cc1cnn(CC(C)NCC(=O)Nc2ccc(Cl)cn2)c1", "note": "(stereo not drawn)", "Percent Effect": -4.944}
{"smiles": "Cc1nn(C)c2c(=O)n(CC(=O)Nc3cc(Cl)cc(Cl)c3)nnc12", "Percent Effect": 4.089}
{"smiles": "O=C1CC2(CCN(CCCF)CC2)CN1Cc1cc(F)cc(F)c1", "Percent Effect": 93.67}
{"smiles": "CCn1cnnc1CN(C)c1nccc(C2CCCC2)n1", "Percent Effect": -5.507}
{"smiles": "C[C@@H]1CN(C2(C(=O)N3CCOCC3)Cc3ccccc3C2)C[C@H](C)O1", "Percent Effect": -3.118}
{"smiles": "O=C(CC1CC1)N1CCC2(CCCN(c3ncccn3)C2)CC1", "Percent Effect": -10.65}
{"smiles": "CNC(=O)C(C)(C)NC(=O)c1cc(COc2ccccc2OC)[nH]n1", "Percent Effect": 6.418}
{"smiles": "O=C(c1ccncc1)N1CCCC1c1nc(O)cc(-c2ccccn2)n1", "note": "(stereo not drawn)", "Percent Effect": 134.3}
{"smiles": "CNS(=O)(=O)c1cccc(C(C)NCc2cccc(OC)c2)c1", "note": "(stereo not drawn)", "Percent Effect": 4.426}
{"smiles": "N#Cc1ccccc1N1CCC(Nc2nccnc2C#N)CC1", "Percent Effect": -4.6}
{"smiles": "CC(NC(=O)C1=NN(C)C(=O)CC1)c1ccc(F)cc1F", "note": "(stereo not drawn)", "Percent Effect": -12.15}
{"smiles": "CCS(=O)(=O)c1ccc2oc([C@H]3CCN(CC4CCCCC4)C3)nc2c1", "Percent Effect": -4.53}
{"smiles": "Cc1ccc2cnn(CCC(=O)Nc3c(C)nn(C)c3C)c2c1", "Percent Effect": -9.349}
{"smiles": "CS(=O)(=O)N1CCN(c2ccc(Nc3ccccn3)nn2)CC1", "Percent Effect": 2.595}
{"smiles": "Cc1cccc(CN2C[C@@H]3OCCN(S(=O)(=O)N(C)C)[C@@H]3C2)c1.O=C(O)C(F)(F)F", "Percent Effect": 1.609}
{"smiles": "Cc1noc(C)c1NC(=O)CCn1cc(Br)ccc1=O", "Percent Effect": 5.297}
{"smiles": "O=C(O)C(F)(F)F.c1cnc(N2Cc3nccn3CC(COc3cccnc3)C2)nc1", "note": "(stereo not drawn)", "Percent Effect": 111.9}
{"smiles": "Cn1ccc(C(=O)NCc2ccc(CN3CCCCC3)cc2)cc1=O", "Percent Effect": 90.87}
{"smiles": "CCc1nccn1CC(=O)N1C[C@H]2CC[C@@H]1CN(C(=O)N(C)C)C2", "Percent Effect": 6.839}
{"smiles": "COc1ccc2nc(CNC(=O)c3cc(C(C)C)on3)[nH]c2c1", "Percent Effect": -7.42}
{"smiles": "CCc1nc(CN(C)CC(c2cccs2)N2CCOCC2)no1", "note": "(stereo not drawn)", "Percent Effect": -2.837}
{"smiles": "Cc1cc(=O)c(C(=O)N2CCCCC2c2ccc(F)cc2)c[nH]1", "note": "(stereo not drawn)", "Percent Effect": -20.91}
{"smiles": "O=C(CCN1CCc2cncnc2C1)N1CCc2sccc2C1", "Percent Effect": -13.17}
{"smiles": "CN1CCCC(c2cncc(C(=O)NCc3ccccc3Cl)n2)C1.O=CO", "note": "(stereo not drawn)", "Percent Effect": 120.9}
{"smiles": "Cc1nn(C)c(C)c1-c1ccnc(N2CCCN(CC(C)C)CC2)n1", "Percent Effect": 93.07}
{"smiles": "CCN1CCc2cc(-c3cncn3CCNC3CCS(=O)(=O)C3)ccc21.Cl", "note": "(stereo not drawn)", "Percent Effect": 103}
{"smiles": "Cc1cccc(CN2CCC3(CC2)NC(=O)C[C@H]3c2cnn(C)c2)n1.O=C(O)C(F)(F)F", "Percent Effect": 84.49}
{"smiles": "O=C(c1cc2c(s1)CCOC2)N1CCCC1Cn1cccn1", "note": "(stereo not drawn)", "Percent Effect": 107.9}
{"smiles": "COc1ccc(C(=O)NCCCNc2ncccn2)cc1F", "Percent Effect": -6.702}
{"smiles": "CN(CC(=O)Nc1ccc(Br)cn1)C(=O)Cc1ccc(O)cc1", "Percent Effect": -6.927}
{"smiles": "COc1cc(CCC(=O)NCC2CCCN2C)ccc1OCC(F)(F)F", "note": "(stereo not drawn)", "Percent Effect": -0.8695}
{"smiles": "COC(=O)NC1(C(=O)Nc2ccc(-c3cc[nH]n3)cc2)CCCC1", "Percent Effect": -10.93}
{"smiles": "O=C(NC[C@H]1OC[C@@H]2CCN(c3ccccn3)C[C@@H]21)c1ccco1", "Percent Effect": -8.109}
{"smiles": "CN(C)S(=O)(=O)N1CC(c2ccnc(Nc3ccccn3)n2)C1", "Percent Effect": 81.46}
{"smiles": "Cc1cscc1C(=O)Nc1cncnc1N(C)C", "Percent Effect": -5.667}
{"smiles": "CCCn1nc2c(cc1=O)CN(Cc1cc(C)on1)CC2", "Percent Effect": -1.057}
{"smiles": "COCCCNC(=O)Cc1cc(-c2ccc3c(c2)OCO3)on1", "Percent Effect": 2.22}
{"smiles": "CN1CCOC(CN(C(=O)CCc2cnn(C)c2)c2nccs2)C1", "note": "(stereo not drawn)", "Percent Effect": 107}
{"smiles": "Cc1ccc(NC2CCN(C(=O)CCc3nccs3)CC2)nn1", "Percent Effect": 139}
{"smiles": "CC(C)NC(=O)N[C@H]1C[C@@H](c2nc(-c3ccc(F)cc3)no2)N(C)C1", "Percent Effect": -4.692}
{"smiles": "CC(=O)N1CCCn2nc(CNS(=O)(=O)c3cc(C)cs3)cc2C1", "Percent Effect": -1.939}
{"smiles": "Cc1cc(C)n(-c2cncc(N3CCC(C(=O)N(C)C)CC3)n2)n1", "Percent Effect": -4.811}
{"smiles": "Cc1ccc(CC2COCCN(S(=O)(=O)c3ccccc3)C2)nc1", "note": "(stereo not drawn)", "Percent Effect": 86.08}
{"smiles": "CN([C@@H]1CCC[C@@H](n2ccnc2)[C@@H]1O)S(=O)(=O)c1cn(C)cn1", "Percent Effect": 87.13}
{"smiles": "CCSCCC(=O)NCc1cc2n(n1)CCN(C(=O)N(C)C)C2", "Percent Effect": -0.2016}
{"smiles": "CC(=O)Nc1ccc(C(=O)Nc2cnc3n2CCCC3)cc1C", "Percent Effect": 7.352}
{"smiles": "CNC(=O)c1nc(COc2c(C)occc2=O)no1", "Percent Effect": 98.73}
{"smiles": "c1cnc2[nH]c(C3CCCC3)c(CN3CCCCC3)c2c1", "Percent Effect": 61.56}
{"smiles": "N#Cc1ccc(OCCCN2CCOC(Cn3cncn3)C2)cc1", "note": "(stereo not drawn)", "Percent Effect": 94.1}
{"smiles": "CN1CCC(Cc2cccc(-c3cc(F)ccc3C(=O)O)n2)CC1", "Percent Effect": 135.9}
{"smiles": "Cc1nc(CNC(=O)Nc2ccc(N(C)C)nc2)sc1C", "Percent Effect": -4.03}
{"smiles": "Cc1cccc(C2(CNC(=O)C(C)NC(N)=O)CCCC2)c1", "note": "(stereo not drawn)", "Percent Effect": -11.64}
{"smiles": "c1ccc(-c2noc(CN3CCc4c(ncn4C4CC4)C3)n2)nc1", "Percent Effect": -14.25}
{"smiles": "COCC(C)(O)CNC(=O)Nc1cccc(OC)c1OC", "note": "(stereo not drawn)", "Percent Effect": 4.697}
{"smiles": "Cc1nccn1-c1ccc(CNS(=O)(=O)N2CCCC(C)C2)cn1", "note": "(stereo not drawn)", "Percent Effect": -3.486}
{"smiles": "O=C(Cn1ccc(=O)[nH]c1=O)NCc1cccnc1OCC(F)(F)F", "Percent Effect": 7.684}
{"smiles": "Cc1cc(C(=O)N2CCOC(c3nc(C)n[nH]3)C2)[nH]n1", "note": "(stereo not drawn)", "Percent Effect": -1.43}
{"smiles": "N#Cc1cn(C2CC2)c(=O)n(Cc2cc(-c3cccs3)on2)c1=O", "Percent Effect": 15.09}
{"smiles": "COC(=O)c1cccc(CN(C)Cc2ncnn2C)c1C#N", "Percent Effect": -234}
{"smiles": "CNc1ncc(C(=O)N2CC[C@@](O)(C3CCOCC3)[C@H](C)C2)cn1", "Percent Effect": -7.674}
{"smiles": "Cc1cc(-c2cc(F)ccc2C(=O)O)nc(C2CCCN(C)C2)n1", "note": "(stereo not drawn)", "Percent Effect": 126.1}
{"smiles": "COc1ccc(-c2cc3nn(CC(=O)NC(C)C)c(=O)n3c(C)n2)cc1", "Percent Effect": 109.7}
{"smiles": "COCCN(Cc1sccc1C)C(=O)C1CCN(C(C)C)CC1", "Percent Effect": 1.745}
{"smiles": "CCc1nsc(N2CCN(CC(=O)Nc3c(C)n[nH]c3C)CC2)n1", "Percent Effect": -25.55}
{"smiles": "Cc1cc(CN(C)CCN(C)c2ccccc2)no1", "Percent Effect": 9.198}
{"smiles": "O=C(NC[C@H]1OC[C@@H]2CCN(c3ncccn3)C[C@@H]21)c1ccnnc1", "Percent Effect": 8.157}
{"smiles": "CNc1ccc(CC2CCCN(C(=O)c3cncnc3C)C2)nn1", "note": "(stereo not drawn)", "Percent Effect": -8.103}
{"smiles": "O=C(O)C(F)(F)F.O=C(c1ccncc1)N1CCCC2(COCCN(c3ccccc3)C2)C1", "note": "(stereo not drawn)", "Percent Effect": 3.35}
{"smiles": "Cc1ccc(C(=O)N2CCC3(CCN3c3ncccn3)C2)cn1.O=C(O)C(F)(F)F", "note": "(stereo not drawn)", "Percent Effect": 98.39}
{"smiles": "CCSc1ccc(NC(=O)NC2CCc3[nH]ncc3C2)cn1", "note": "(stereo not drawn)", "Percent Effect": -2.569}
{"smiles": "CCOCC1CN(C(=O)Cc2ccccn2)Cc2cnn(C)c21.O=C(O)C(F)(F)F.O=C(O)C(F)(F)F", "note": "(stereo not drawn)", "Percent Effect": 117.4}
{"smiles": "Cc1nn(C)c2ncc(S(=O)(=O)N3CCCC(C)CC3)cc12", "note": "(stereo not drawn)", "Percent Effect": -7.374}
{"smiles": "Cc1nn(C)c(C)c1CN1CCCC1c1nccc(CN(C)C)n1", "note": "(stereo not drawn)", "Percent Effect": 96.16}
{"smiles": "CC(=O)N(C)Cc1ncn2c1CN(C(=O)CC1CC1)CCC2", "Percent Effect": 104.9}
{"smiles": "Cn1cnc2c1C(COCC1CCOCC1)CN(C(=O)C1CC=CC1)C2.O=C(O)C(F)(F)F", "note": "(stereo not drawn)", "Percent Effect": -7.237}
{"smiles": "Cc1nc(C)n(CC2CCCN2CC(=O)NCc2ccco2)n1", "note": "(stereo not drawn)", "Percent Effect": -10.96}
{"smiles": "COc1ccccc1CN1CC(OC)CN(C(=O)OCC(C)C)CC1=O", "note": "(stereo not drawn)", "Percent Effect": 116.7}
{"smiles": "CC1c2ncc(Cn3cccn3)n2CCN1c1ncccn1.O=C(O)C(F)(F)F", "note": "(stereo not drawn)", "Percent Effect": 86.74}
{"smiles": "CN1CC2(CCN(CCOCCO)CC2)CC(c2ccccc2)C1=O", "note": "(stereo not drawn)", "Percent Effect": -8.792}
{"smiles": "COc1cc(C)nc(N2CCN(C(=O)CCc3cccs3)CC2)n1", "Percent Effect": -2.18}
{"smiles": "Cc1ccccc1CN(C)C(=O)CN1CCCC(Cn2cncn2)C1", "note": "(stereo not drawn)", "Percent Effect": 113.1}
{"smiles": "O=C(O)C(F)(F)F.O=C(c1ccccc1)N1CCO[C@@H]2CN(c3cnccn3)C[C@@H]2C1", "Percent Effect": -2.123}
{"smiles": "Cc1nc(C2CCCN(C(=O)CCCn3cccn3)C2)no1", "note": "(stereo not drawn)", "Percent Effect": 10.77}
{"smiles": "Cc1noc(C2CCN(C(C)c3nc(C4CC4)no3)CC2)n1", "note": "(stereo not drawn)", "Percent Effect": 2.218}
{"smiles": "O=C(C1=CCCCC1)N1CCC2(CC1)COC(COc1ccccn1)C2.O=C(O)C(F)(F)F", "note": "(stereo not drawn)", "Percent Effect": -10.4}
{"smiles": "Cc1noc([C@@H]2C[C@H]3CN(C(=O)C4CCN(C)CC4)C[C@H]3O2)n1.O=C(O)C(F)(F)F", "Percent Effect": 11.84}
